Measured values from PubChem BioAssay (NCATS).
For some of these results: Results with a measured potency or affinity are listed apart. Active and inactive are the calls of the source. The rule behind the calls is not given here.

Key:
[1] = Ebola virus entry assay, green fluorescence channel
[2] = Ebola virus entry assay, blue channel fluorescence
[3] = Ebola virus entry assay, green channel fluorescence
[4] = Ebola virus entry assay, reporter ratio channel; AC50: Channel type: primary unless noted; outcome: Channel type: primary unless noted
[5] = Ebola virus entry assay, blue channel (ratio component)

Measured: efficacy
Throughout, for efficacy: 0% is about no effect.

CCCCCCCCCCCCCCCC(=O)O
inactive: [1] -6.91% | [2] | [3] | [4] | [5]

COc1ccc2nc(SCc3ncc(C)c(OC)c3C)[nH]c2c1
inactive: [1] -11.5% | [2] | [3] | [4] | [5]

CCN[C@H]1CN(CCCOC)S(=O)(=O)c2sc(S(N)(=O)=O)cc21
inactive: [1] 16.3% | [2] | [3] | [4] | [5]

CC(=O)Nc1ccc(OCC(O)CNC(C)C)cc1 (stereo not given)
inactive: [1] -28.6% | [2] | [3] | [4] | [5]

COc1ccc(C(=O)N2CCN(CC(=O)N3CCOCC3)CC2)cc1
inactive: [1] -11.2% | [2] | [3] | [4] | [5]

CCCN1CCCC[C@H]1C(=O)Nc1c(C)cccc1C
inactive: [1] 17.3% | [2] | [3] | [4] | [5]

C[N+](C)(C)CCOC(N)=O
inactive: [1] 12.2% | [2] | [3] | [4] | [5]

CN(C)CCN(Cc1ccsc1)c1ccccn1
inactive: [1] -18.4% | [2] | [3] | [4] | [5]

CC(=O)c1ccc(OCC(=O)N2CCCCC2)cc1
inactive: [1] -14.3% | [2] | [3] | [4] | [5]

CCOC(N)=O
inactive: [1] -34.6% | [2] | [3] | [4] | [5]

CC(=O)O[C@@H]1CC2C3CCc4cc(OC(=O)c5ccccc5)ccc4C3CCC2(C)[C@H]1OC(C)=O (stereo not given in full)
inactive: [1] 11.6% | [2] | [3] | [4] | [5]

C=CCn1c(=O)n([C@@H]2O[C@H](CO)[C@@H](O)[C@H]2O)c2nc(N)[nH]c(=O)c21
inactive: [1] -17.7% | [2] | [3] | [4] | [5]

CCOC(=O)c1ccc(O)cc1
inactive: [1] -24.8% | [2] | [3] | [4] | [5]

Clc1cccc(C(c2ccc3nc[nH]c3c2)n2ccnc2)c1 (stereo not given)
inactive: [1] -19.4% | [2] | [3] | [4] | [5]

CN(C)CCN1CCN(c2cccc(Cl)c2)C1=O
inactive: [1] -56.2% | [2] | [3] | [4] | [5]

Cc1cccc(C)c1NC(=O)CC12CCCN1CCC2
inactive: [1] -14.9% | [2] | [3] | [4] | [5]

Cc1onc(-c2c(Cl)cccc2Cl)c1C(=O)Cl
inactive: [1] -15.7% | [2] | [3] | [4] | [5]

CC(=O)Nc1ccc(OC(=O)c2ccccc2OC(C)=O)cc1
inactive: [1] -28.5% | [2] | [3] | [4] | [5]

CC1(C)Oc2ccc(C#N)cc2[C@@H](N2CCCC2=O)[C@@H]1O
inactive: [1] -10.5% | [2] | [3] | [4] | [5]

COc1ccc(-c2ccc3cc(C(=O)O)ccc3c2)cc1C12CC3CC(CC(C3)C1)C2
inactive: [1] 13% | [2] | [3] | [4] | [5]

O=C(CO)[C@@H](O)[C@H](O)[C@@H](O)CO
inactive: [1] 18.6% | [2] | [3] | [4] | [5]

COC(=O)c1ccc(NC(C)=O)cc1OC
inactive: [1] 15.6% | [2] | [3] | [4] | [5]

CCC(Cc1c(I)cc(I)c(N)c1I)C(=O)O (stereo not given)
inactive: [1] -15.6% | [2] | [3] | [4] | [5]

CC(=O)OC[C@H]1O[C@@H](OC(C)=O)[C@H](OC(C)=O)[C@@H]1OC(C)=O
inactive: [1] 18.7% | [2] | [3] | [4] | [5]

CN[C@@H]1[C@@H](O)[C@@H](O[C@@H]2[C@H](O)[C@H](O[C@H]3OC(CN)=CC[C@H]3N)[C@@H](N)C[C@H]2N)OCC1(C)O (stereo not given in full)
inactive: [1] -7.04% | [2] | [3] | [4] | [5]

COc1cc(C(=O)NC2CCCNC2)cc(OC)c1OC (stereo not given)
inactive: [1] -16% | [2] | [3] | [4] | [5]

CCC(=O)c1c(O)cc(O)cc1O
inactive: [1] 21.1% | [2] | [3] | [4] | [5]

C[C@]12C=CC(=O)C=C1[C@@H](F)C[C@@H]1[C@@H]2[C@@H](O)C[C@@]2(C)[C@H]1CC[C@]2(O)C(=O)CO
inactive: [1] 13.6% | [2] | [3] | [4] | [5]

CC(=O)OCC1=C(C(=O)O)N2C(=O)[C@@H](NC(=O)Cc3cccs3)[C@H]2SC1
inactive: [1] -9.53% | [2] | [3] | [4] | [5]

Oc1ccc(OCc2ccccc2)cc1
inactive: [1] 14.9% | [2] | [3] | [4] | [5]

O=C(O)Cn1c(=O)n(Cc2ccc(Br)cc2F)c(=O)c2ccc(Cl)cc21
inactive: [1] -18.1% | [2] | [3] | [4] | [5]

NS(=O)(=O)c1cc(-c2nn[nH]n2)c(NCc2cccs2)cc1Cl
inactive: [1] -20.9% | [2] | [3] | [4] | [5]

FC(F)(F)c1ccccc1-n1ccnc1
inactive: [1] 12.1% | [2] | [3] | [4] | [5]

O=C(O)[C@@H](O)[C@H](O)[C@H](O)[C@@H](O)C(=O)O
inactive: [1] -24.9% | [2] | [3] | [4] | [5]

O=C1CC(c2ccc(Cl)cc2)CC(=O)N1
inactive: [1] -27.6% | [2] | [3] | [4] | [5]

O=C(Oc1ccccc1C(=O)O)c1ccccc1O
inactive: [1] 10% | [2] | [3] | [4] | [5]

COc1ccnc(CS(=O)c2nc3ccc(OC(F)F)cc3[nH]2)c1OC (stereo not given)
inactive: [1] -31.1% | [2] | [3] | [4] | [5]

CCCCCCCC/C=C/C(=O)O
inactive: [1] 20.4% | [2] | [3] | [4] | [5]

N[C@@H](COP(=O)(O)O)C(=O)O
inactive: [1] -11.1% | [2] | [3] | [4] | [5]

Cc1ccc2ccc(Cl)cc2n1
inactive: [1] 18.4% | [2] | [3] | [4] | [5]

Nc1ccc(S(N)(=O)=O)cc1
inactive: [1] -20.5% | [2] | [3] | [4] | [5]

Nc1c[n+](N2CCOCC2)no1
inactive: [1] -8.8% | [2] | [3] | [4] | [5]

CCCCCC=CCC=CCCCCCCCC(=O)OCC
inactive: [1] 15.2% | [2] | [3] | [4] | [5]

CNCc1ccccc1
inactive: [1] -19.2% | [2] | [3] | [4] | [5]

Cc1ccccc1C(=O)N1CC/C(=N\OS(=O)(=O)O)c2ccc(Cl)cc21
inactive: [1] -25% | [2] | [3] | [4] | [5]

CCCC(CCC)(C(=O)OCC)C(=O)OCC
inactive: [1] 21% | [2] | [3] | [4] | [5]

COC(=O)c1cc(Cl)c(NC(C)=O)cc1OC
inactive: [1] -16.3% | [2] | [3] | [4] | [5]

COC(=O)c1cccnc1
inactive: [1] 12.2% | [2] | [3] | [4] | [5]

CCCOc1ccc2c(c1)CC[C@@H]1[C@@H]2CC[C@]2(C)C(OC)CC[C@@H]12 (stereo not given in full)
inactive: [1] -11.2% | [2] | [3] | [4] | [5]

NNC(=O)c1ccncc1
inactive: [1] 13.1% | [2] | [3] | [4] | [5]

CCOC(=O)c1ccc(N)cc1
inactive: [1] 26.1% | [2] | [3] | [4] | [5]

O=C(O)CCc1nc2ccccc2[nH]1
inactive: [1] -21.2% | [2] | [3] | [4] | [5]

O=C(NCCO[N+](=O)[O-])c1cccnc1
inactive: [1] -12.5% | [2] | [3] | [4] | [5]

CC(C(=O)O)c1ccc2c(c1)[nH]c1ccc(Cl)cc12 (stereo not given)
inactive: [1] -20.7% | [2] | [3] | [4] | [5]

O=C1OC(CN2CCOCC2)CN1/N=C/c1ccc([N+](=O)[O-])o1 (stereo not given)
inactive: [1] 29.1% | [2] | [3] | [4] | [5]

COc1cccc([C@@]2(O)CCCC[C@@H]2CN(C)C)c1
inactive: [1] -12.5% | [2] | [3] | [4] | [5]

COc1ccc2cc1Oc1cc3c(cc1OC)CC[N+](C)(C)[C@H]3Cc1ccc(cc1)Oc1c(OC)c(OC)cc3c1[C@@H](C2)[N+](C)(C)CC3
inactive: [1] -25.2% | [2] | [3] | [4] | [5]

CCOC(=O)/C=C(C)/C=C/C=C(C)/C=C/c1c(C)cc(OC)c(C)c1C
inactive: [1] 27.5% | [2] | [3] | [4] | [5]

C[C@H]1C[C@H](O)c2ccsc2S1(=O)=O
inactive: [1] 20.1% | [2] | [3] | [4] | [5]
